In PubChem BioAssay AID2100 (National Center for Advancing Translational Sciences (NCATS), 2009):
Hit rate of the full screen: of about 300,000 compounds, about 1,200 (0.4%) were called active. Another 3% or so got no clear call; they are omitted. The call rests on the fitted dose curve; in most records, active means well fitted inhibition curve with a large enough effect; inconclusive means small, poorly fitted or top-dose-only effect, or another doubt; inactive means no such curve, though single readings can be large or run the other way. The entries come from a sample that favours actives as a whole.

molecular target: Lysosomal alpha-glucosidase (Homo sapiens) (UniProt P10253); test: qHTS Assay for Inhibitors and Activators of Human alpha-Glucosidase Cleavage of Glycogen; conditions: recombinant GAA, glycogen substrate, Amplex Red glucose oxidase fluorescence; series mostly up to 76.4 µM; activity change, negative = inhibition: at the top concentration;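 further: the screen sought inhibitors and activators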;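 on activity change, negative = inhibition: 0% = full enzyme reaction and -100% = no-enzyme basal signal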
Excerpt: NIH Chemical Genomics Center [NCGC] NIH Molecular Libraries Probe Production Centers Network [MLPCN] MLPCN Grant: R03 MH084841-01 Assay Submitter (PI): Wei Zheng NCGC Assay Overview: Alpha-glucosidase is responsible for the hydrolysis of terminal, non-reducing 1,4-linked alpha-D-glucose residues, which releases alpha-D-glucose. It is a lysosomal hydrolase that is required for the degradation of a small percentage (1-3%) of cellular glycogen in humans. Deficiency of this enzyme results in glycogen-storage disease type II (GSDII), also referred to as Pompe disease, an autosomal recessive disorder. Structurally normal glycogen is accumulated in the lysosomes and cytoplasm in affected patients, primarily in muscle tissues. Excessive glycogen storage within lysosomes may interrupt normal functioning of other organelles and leads to cellular injury. In turn, this leads to enlargement and dysfunction of the entire organ involved (eg: cardiomyopathy and muscle weakness). It has been reported that the improper folding and trafficking of alpha-glucosidase resulting from genetic mutations may account for a significant number of Pompe patients. […] We optimized this alpha-glucosidase assay in 1536-well plate format for identification of novel small molecule inhibitors or activators with structures other than the sugar analogs in order to develop new pharmacological chaperones. Previous assays of alpha-Glucosidase have utilized a non-natural fluorescent substrate to probe enzyme activity. The present assay measures enzyme activity on glycogen using a coupled-assay system to glucose oxidase.
NCGC Assay Protocol Summary: This is an enzyme assay using glycogen from bovine liver (Sigma catalog #: G0885) as the substrate and recombinant human alpha-glucosidase as the enzyme preparation. Upon hydrolysis of the substrate, the glucose product can be detected using the Amplex Red Glucose Oxidase Assay Kit (Invitrogen catalog #: A22189). The product of this reaction can be read with a fluorescence plate reader with an excitation at 573 nm and an emission at 610 nm. Data were normalized to the controls for basal activity (without enzyme) and 100% activity (with enzyme). The AC50 values were determined from concentration-response data modeled with the standard Hill equation. Assay buffer for enzyme reaction: 50 mM citric acid (titrated with potassium phosphate to pH 5.0), 0.01% Tween-20 (pH 5.0 is an optimal condition for this enzyme assay) Assay buffer for Amplex Red reaction: Tris-HCl, pH 7.5 1536-well assay protocol for the alpha-glucosidase assay: (1) Add 2 ul/well alpha-glucosidase enzyme solution (4 nM final) (2) Add 23 nL compounds in DMSO solution. The final titration was 0.7 nM to 77 uM. (3) Add 1 ul of glycogen substrate solution (30 ug) (4) Incubate at 37 C for 40 min (5) Add 2 ul tris-HCl buffer with Amplex Red reagents (6) Incubate 45 min at room temperature. (7) Detect the assay plate in a ViewLux plate reader (PerkinElmer) with Ex=573 nm and Em=610nm. Keywords: Alpha-glucosidase, Pompe Disease, pharmacological chaperone, chaperone therapy, high throughput screening, alpha-glucosidase inhibitor, MLSMR, MLSCN, NIH Roadmap, qHTS and NCGC
Potency means the concentration at half of the fitted maximal effect.

Compound	activity change, negative = inhibition	Potency
CC(C)c1ccc(O)c(CN2CCN(c3ccccc3)CC2)c1	13.9% (inactive)	
Fc1ccc(N2CCN(Cc3ccc4c(c3)OCO4)CC2)cc1	-3.55% (inactive)	
Cc1ccc(NC(=O)N(Cc2ccc3c(c2)OCO3)C2CCN(Cc3ccccc3)CC2)cc1F	-5.75% [at 76.3 µM] (inactive)	
Oc1cc2c(cc1CN1CCN(c3ccccc3)CC1)OCO2		2000 nM (active)
Cn1cc(/C=C/c2nc3ccccc3c(=O)n2-c2ccccc2)c2ccccc21	-5.95% [at 76.3 µM] (inactive)	
